The supplement of paper PMC6555819

How the values were obtained:
Assay in all cases: PBM binding z-score (relative to random genomic background probes); higher = stronger binding; sequences stand for … in GC…GCGATTGACAGCGTAGAATGAAGG
[1] = test system: FXR:RXRa (NR concentration 270 nM, RXRa partner concentration 90 nM)
Procedure, shortened: (§1)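 Ligand-free nuclear receptor dimers were bound for 1 h to custom Agilent 4×180K protein-binding microarrays. Detection used antibodies against each partner (one per run). Binding z-scores rest on regression-normalized fluorescence, with random background probes as the reference.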

[2] = test system: LXRa:RXRa (NR concentration 270 nM, RXRa partner concentration 90 nM)
Procedure, shortened: as §1

[3] = test system: LXRa homodimer (NR concentration 270 nM)
Procedure, shortened: as §1

[4] = test system: LXRb:RXRa (NR concentration 270 nM, RXRa partner concentration 90 nM)
Procedure, shortened: as §1

[5] = test system: LXRb homodimer (NR concentration 270 nM)
Procedure, shortened: as §1

[6] = test system: PPARa:RXRa (NR concentration 270 nM, RXRa partner concentration 90 nM)
Procedure, shortened: as §1

[7] = test system: PPARg:RXRa (NR concentration 180 nM, RXRa partner concentration 90 nM)
Procedure, shortened: as §1

[8] = test system: PPARg:RXRa 270nM:90nM, anti-RXR (NR concentration 270 nM, RXRa partner concentration 90 nM)
Procedure, shortened: as §1

[9] = test system: PPARg:RXRa 30nM:10nM, anti-RXR (NR concentration 30 nM, RXRa partner concentration 10 nM)
Procedure, shortened: as §1

[10] = test system: PPARg:RXRa 90nM:30nM, anti-RXR (NR concentration 90 nM, RXRa partner concentration 30 nM)
Procedure, shortened: as §1

[11] = test system: PPARg:RXRa DBDmut IVT, anti-RXR (DBD mutation: RXRa K156A/R161A, NR concentration 270 nM, RXRa partner concentration 90 nM)
Procedure, shortened: as §1

[12] = test system: PPARg:RXRa IVT, anti-PPARg (NR concentration 270 nM, RXRa partner concentration 90 nM)
Procedure, shortened: as §1

[13] = test system: PPARg DBDmut:RXRa IVT, anti-PPARg (DBD mutation: PPARg1 K132A/R137A, NR concentration 270 nM, RXRa partner concentration 90 nM)
Procedure, shortened: as §1

[14] = test system: PPARg DBDmut IVT, anti-PPARg (DBD mutation: PPARg1 K132A/R137A, NR concentration 270 nM)
Procedure, shortened: as §1

[15] = test system: PPARg homodimer (NR concentration 180 nM)
Procedure, shortened: as §1

[16] = test system: PXR:RXRa (NR concentration 270 nM, RXRa partner concentration 90 nM)
Procedure, shortened: as §1

[17] = test system: PXR homodimer (NR concentration 270 nM)
Procedure, shortened: as §1

[18] = test system: RARa:RXR (NR concentration 270 nM, RXRa partner concentration 90 nM)
Procedure, shortened: as §1

[19] = test system: RARa homodimer (NR concentration 270 nM)
Procedure, shortened: as §1

[20] = test system: RARb:RXRa (NR concentration 270 nM, RXRa partner concentration 90 nM)
Procedure, shortened: as §1

Row | Sequence | PBM binding z-score [1] | PBM binding z-score [2] | PBM binding z-score [3] | PBM binding z-score [4] | PBM binding z-score [5] | PBM binding z-score [6] | PBM binding z-score [7] | PBM binding z-score [8] | PBM binding z-score [9] | PBM binding z-score [10] | PBM binding z-score [11] | PBM binding z-score [12] | PBM binding z-score [13] | PBM binding z-score [14] | PBM binding z-score [15] | PBM binding z-score [16] | PBM binding z-score [17] | PBM binding z-score [18] | PBM binding z-score [19] | PBM binding z-score [20]
1 | TGAATGAGGTTATAAGATCAGGGTACGTTGCAAA | 1.46 | 1.39 | 0.0526 | 1.44 | 0.315 | 2.72 | 1.53 | 1.96 | 0.789 | 1.23 | 0.889 | 1.69 | 1.22 | 0.612 | 0.135 | 1.17 | 0.33 | 1.74 | 0.229 | 1.27
2 | ATCTCTAGGTAACAAGATCAGTGAAAGAGAGGAC | 0.203 | 0.168 | 0.348 | 0.0382 | 0.596 | 0.578 | 1.09 | 0.835 | 0.253 | 0.677 | 3.03 | 2.72 | 1.75 | 1.21 | 0.336 | 0.0521 | -0.0922 | 0.158 | 1.1 | 0.327
3 | GATACAGGATCAAGGCCAGAGTACGCGTATTGAT | -0.429 | -0.625 | -0.269 | -0.535 | -0.452 | -0.133 | 0.979 | 0.356 | 0.0722 | 0.052 | -0.344 | -0.0749 | 0.581 | 0.288 | -0.0406 | -0.253 | -0.0263 | -0.382 | -0.179 | 0.164
4 | CGTCCAAGGTCATAGGAGGTCAGTCAAGACAGAT | 7.64 | 7.59 | 5.22 | 6.59 | 0.88 | 5.87 | 5.47 | 5.75 | 2.45 | 4.47 | 3.31 | 4.37 | 0.231 | 0.0229 | 4.04 | 6.74 | 4.16 | 5.99 | 1.15 | 5.37
5 | TCTGCTAGGTCCGTTGGTCAGCTAACGAGCTGCC | -0.505 | -0.6 | -1.09 | -0.828 | -0.736 | -0.336 | -1.2 | -0.0919 | 0.802 | 0.586 | 0.439 | -0.053 | -0.86 | 0.217 | -1.34 | -0.511 | -1.26 | -0.446 | -1.4 | -0.0528
6 | TAGCCTAGGTAATGGGCCAGTATACCACGCGAAC | -0.654 | -0.856 | -0.526 | -0.351 | -0.976 | -0.193 | 0.503 | 0.264 | -0.0812 | -0.179 | -0.319 | 0.78 | -0.42 | -0.561 | -0.148 | -0.351 | -0.609 | -0.221 | -0.573 | -0.295
7 | ATCTCTAGGTAACCAAGTTCTGTGAATGCCGAAC | 0.602 | 0.255 | 0.186 | 0.427 | 0.457 | 0.701 | 0.399 | 0.795 | 0.343 | 0.427 | 3.07 | 2.82 | 0.454 | 0.664 | 0.688 | 0.262 | 0.109 | 0.329 | 0.574 | 0.423
8 | GGAACGAGGGCAAAGTTGATTGCATCTGTCGACG | 1.25 | 0.976 | -0.336 | 0.888 | -0.546 | 3.9 | 6.23 | 6.84 | 5.63 | 6.92 | 4.27 | 4.05 | 0.0713 | -0.581 | 0.375 | 1.16 | 0.179 | 1.39 | -0.237 | 2.18
9 | CCTACTGGGCCAAAAAGGTCATTTATGCCGATAA | 3.57 | 4.05 | 4.05 | 4.58 | 0.674 | 4.48 | 3.08 | 3.67 | 1.23 | 2.79 | 3.34 | 3.95 | 0.881 | -0.177 | 3.37 | 4.67 | 3.36 | 4.88 | 1.02 | 3.7
10 | GGAACGAGGGTAAGTTGATAGCAGAGTTTGATGG | -0.0165 | -0.0993 | -0.232 | -0.276 | -0.358 | 0.189 | 0.422 | 0.00426 | -0.0948 | -0.0902 | 1.59 | 0.763 | 0.619 | 0.0122 | 0.193 | 0.0431 | 0.405 | -0.00911 | 0.262 | 0.727
11 | TCATATAGGTAAATGCTAGGCGAAAGTCCGATCT | 0.564 | 0.758 | 0.304 | 0.58 | -0.0313 | 0.932 | 0.63 | 2.22 | 3.7 | 2.88 | 3.99 | 1.93 | 1.19 | 0.583 | 0.561 | 0.4 | 0.459 | 0.458 | 0.728 | 0.249
12 | CCTGCAAGGTCATGGTCAGCTAATCTACAGTATG | 6.95 | 5.02 | 0.64 | 4.16 | 0.00573 | 5.68 | 4.66 | 5.14 | 2.07 | 3.51 | 2.84 | 3.3 | 1.03 | 1.64 | 3.29 | 4.62 | 0.377 | 5.57 | 1.03 | 5.04
13 | CCTCGGAGGACAACAGGAGGACAGAGCTGCCAGA | 0.107 | 0.0624 | -0.1 | -0.555 | -1.29 | -0.58 | 0.442 | -0.396 | -0.625 | -0.907 | -0.583 | -0.273 | -0.847 | -1.93 | -0.324 | -0.247 | -0.0933 | -0.0397 | -0.0805 | 1.09
14 | CTCGGAAGGTCGGTTGAGGTGAGTATACGGATAA | 2.43 | 0.338 | -0.673 | 0.113 | -0.399 | 1.01 | -0.0465 | -0.0669 | -0.473 | -0.159 | -0.598 | 0.491 | -0.365 | -0.461 | 0.527 | 1.84 | -0.347 | 0.849 | -0.2 | 1.89
